# From PubChem BioAssay AID1347165 (National Center for Advancing Translational Sciences (NCATS), 2019)
# In all, about 220,000 compounds went through this assay and about 5,700 (2.6%) were called active. Not shown: some 18% with an inconclusive outcome. The full list was thinned out, with actives kept by preference. A number with no mark means an inactive call. The call rests on the fitted dose curve; in most records, active means well fitted inhibition curve with a large enough effect; inconclusive means small, poorly fitted or top-dose-only effect; inactive means no such curve, though single readings can be large or run the other way.
# Target: Lysine-specific demethylase 5B (Homo sapiens) (UniProt Q9UGL1)
# Experiment: Primary screen for KDM5B Histone Demethylases FDH-coupled qHTS; further: nearly all actives have a fitted effect of over 70% in size; on activity change, negative = inhibition: 0% is about no effect
# Details: FDH-coupled NADH fluorescence (FDH is formaldehyde dehydrogenase); series mostly up to 57.7 µM; activity change, negative = inhibition: at the top concentration
# In short: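 Compound dilutions met 200 nM (final) KDM5BΔAP for 10 min at room temperature before substrate addition. The substrate mix held 12.5 µM H3K4me3 with cofactors 25 µM α-ketoglutarate and 50 µM Fe²⁺. NADH signal gain over 30 min defined activity.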
# Potency means the concentration at half of the fitted maximal effect.
# Sequence of Lysine-specific demethylase 5B (Homo sapiens) (Q9UGL1 whole entry, looked up): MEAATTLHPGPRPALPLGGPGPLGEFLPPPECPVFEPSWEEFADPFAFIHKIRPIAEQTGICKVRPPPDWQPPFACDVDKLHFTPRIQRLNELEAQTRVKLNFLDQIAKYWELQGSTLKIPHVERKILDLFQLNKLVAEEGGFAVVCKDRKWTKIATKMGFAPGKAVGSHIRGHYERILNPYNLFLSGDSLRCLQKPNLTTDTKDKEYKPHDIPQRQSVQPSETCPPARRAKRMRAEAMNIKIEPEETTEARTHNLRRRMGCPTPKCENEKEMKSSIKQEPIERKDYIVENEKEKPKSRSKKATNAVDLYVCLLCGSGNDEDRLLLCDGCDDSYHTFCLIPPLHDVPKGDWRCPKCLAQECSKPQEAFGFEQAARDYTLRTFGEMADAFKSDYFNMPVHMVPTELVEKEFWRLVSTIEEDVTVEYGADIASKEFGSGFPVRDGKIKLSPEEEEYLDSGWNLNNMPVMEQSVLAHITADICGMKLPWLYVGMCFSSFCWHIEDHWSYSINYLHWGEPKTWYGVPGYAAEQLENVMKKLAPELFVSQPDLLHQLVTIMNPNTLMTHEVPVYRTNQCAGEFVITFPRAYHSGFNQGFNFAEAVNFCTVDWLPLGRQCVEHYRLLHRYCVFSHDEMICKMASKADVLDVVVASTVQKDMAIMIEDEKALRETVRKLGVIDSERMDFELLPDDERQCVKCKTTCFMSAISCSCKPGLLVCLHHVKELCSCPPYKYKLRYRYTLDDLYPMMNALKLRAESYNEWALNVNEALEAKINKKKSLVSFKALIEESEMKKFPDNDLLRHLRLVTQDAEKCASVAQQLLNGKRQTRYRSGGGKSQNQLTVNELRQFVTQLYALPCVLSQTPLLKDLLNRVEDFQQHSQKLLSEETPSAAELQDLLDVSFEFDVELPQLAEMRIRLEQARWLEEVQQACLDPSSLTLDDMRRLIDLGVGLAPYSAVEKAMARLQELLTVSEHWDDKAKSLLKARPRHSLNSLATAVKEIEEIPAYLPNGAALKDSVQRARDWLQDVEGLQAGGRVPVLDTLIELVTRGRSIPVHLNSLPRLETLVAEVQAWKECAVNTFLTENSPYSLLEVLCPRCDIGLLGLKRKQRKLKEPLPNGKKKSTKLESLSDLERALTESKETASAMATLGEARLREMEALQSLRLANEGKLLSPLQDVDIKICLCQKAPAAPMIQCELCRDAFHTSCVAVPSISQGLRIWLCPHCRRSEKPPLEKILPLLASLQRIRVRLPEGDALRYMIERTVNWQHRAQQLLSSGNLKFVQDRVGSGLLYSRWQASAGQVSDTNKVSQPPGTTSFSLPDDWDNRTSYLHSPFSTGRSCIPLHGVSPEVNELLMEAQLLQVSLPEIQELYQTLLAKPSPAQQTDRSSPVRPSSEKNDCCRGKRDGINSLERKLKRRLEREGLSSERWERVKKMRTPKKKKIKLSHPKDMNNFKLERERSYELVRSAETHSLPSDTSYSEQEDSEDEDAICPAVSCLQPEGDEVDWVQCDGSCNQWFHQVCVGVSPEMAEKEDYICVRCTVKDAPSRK
SMILES,"activity change, negative = inhibition",Potency
CCOC(=O)C(NC(=O)/C=C/c1c(Cl)cccc1Cl)C(=O)OCC,25.9%,
Cc1nn2c(c1-c1ccccc1-c1ccccc1)N(CC1CC1)CCC2,,28.2 µM (active)
O=S(=O)(N[C@@H]1CCOC[C@H]1Oc1ccccn1)c1ccc(Cl)s1,22%,
CNc1nc(C(=O)NCc2ccc3[nH]c(-c4ccc(F)cc4)c(C)c3c2)cs1,,5.62 µM (active)
O=C(Nc1ccc2oc(-c3ccc(F)cc3)nc2c1)c1ccc2c(c1)OCCO2,17.6%,
O=C([C@@H]1C[C@H](c2ccc(F)cc2)N([S+](=O)([O-])C2CC2)C1)N1CCN(c2ccccn2)CC1,,20 µM (active)
Cc1nc2cc(C(=O)Nc3ccc(N(C)C)cc3)ccc2n1-c1ccccc1,4.6%,
O=C(NCc1ccc(CN2CCCCC2)cc1)c1cc2ccccc2oc1=O,97.4%,
C=CCN1CCN(C(=O)C2CCCN(C(=O)c3ccccc3)CCC(=O)NCC2)CC1 (stereo not drawn),12.5%,
C=CCNC(=O)C1N(C(C)C)C(=O)C12CCCC2 (stereo not drawn),-0.645%,
O=C(Nc1ccc(SC2CCCC2)cc1)C1CCCC1,-1.52%,
Cc1ccc(N2CCN(C(=O)CCc3c(C)nc4c(c3C)c(=O)n(C)c(=O)n4C)CC2)c(C)c1,-17.7%,
COC(=O)c1ccc(/C=C2\CCc3c(C)cc(C)cc3C2=O)cc1,,inactive
Cc1cc(C)nc(NC(=O)Nc2ccc(C)c(F)c2)c1,4.73%,
O=S(=O)(c1ccccc1Cl)N1CCN(C/C=C/c2ccccc2)CC1,-10.1%,
O=C(NC1CCN(c2cc(-c3ccc(F)cc3)[nH]n2)C1)c1cc2ccccc2[nH]1 (stereo not drawn),,8.91 µM (active)
O=C(Nc1ccc(CC23CC4CC(CC(C4)C2)C3)cc1)c1ccc(Cl)cc1Cl,12.4%,
O=C(NCc1ccc2c(c1)OCO2)c1noc(-c2ccc(F)cc2)n1,7.84%,
N#Cc1cc2c(nc1SCC(=O)NCCc1ccccc1)CCCC2,0.324%,
Cc1cc(C(=O)N2CCC3(CC2)CC(C(=O)N2CCOCC2)N(C)C3)nn1C (stereo not drawn),9.57%,
N#CCCC(C#N)Cn1nc(-c2ccccc2)c2ccccc2c1=O (stereo not drawn),4.44%,
CN(C)Cc1cccc(-c2cc(-c3ccncc3)c3cncn3c2)c1,,28.2 µM (active)
O=C(NC1CCN(c2cc(-c3cccs3)[nH]n2)C1)c1ccc(Br)cc1 (stereo not drawn),,4.47 µM (active)
COc1ccccc1-c1nc(C(=O)NCc2cccs2)n2ccncc12,,28.2 µM (active)
Cc1cc(Cl)cc(SCC(=O)O)c1Cl,12%,
COc1ccccc1C(=O)N1CCC2(C1)C(=NC1CCCCC1)NC(=O)N2c1cccnc1 (stereo not drawn),22.3% [at 115 µM],
Fc1ccc(N2CCCN(CC3[C@H]4CNC[C@@H]34)CC2)cc1 (stereo partly drawn),-4.22%,

SMILES,"activity change, negative = inhibition",Potency
COc1ccc(OC)c(S(=O)(=O)N2CCCC(C(=O)NCCc3ccccc3)C2)c1 (stereo not drawn),26.3%,
Cc1nn(C)c2nc(OC(C)C(=O)Nc3ccccc3F)cc(-c3ccccc3)c12 (stereo not drawn),-20.6%,
CSc1ccccc1N=Cc1ccc(Cl)c(Cl)c1,29.7%,
COc1ccc(-c2cc(N3CCC(NC(=O)c4ccc5c(c4)OCO5)CC3)n[nH]2)cc1,-11.3%,
O=C(NC1C[C@H]2CC[C@@H](C1)N2S(=O)(=O)c1ccc2c(c1)OCCO2)c1ccc(F)cc1 (stereo partly drawn),3.96%,
COc1cccc(-c2nc(COc3ccccc3C#N)cs2)c1,-29%,
CC1CCN(c2nc3c(c(=O)n(C)c(=O)n3C)n2CC(=O)c2ccc(Br)cc2)CC1,-2.78%,
N#CC(C#N)=C(Nc1ccc(Oc2ccccc2)cc1)C(F)(F)C(F)(F)F,-11.9%,
O=c1[nH]c(-c2ccncc2)nc2c1CCN(S(=O)(=O)N1CCCC1)C2,2.21%,
O=C(CCn1cccn1)N[C@@H]1CN(Cc2ccccc2)C[C@H]1CO,14.5%,
COc1cc(C2Nc3ccc(C)cc3[C@H]3OCCC[C@@H]23)cc(Cl)c1O (stereo partly drawn),-7.36%,
Cc1ccc(C(=O)NC2CCN(C(=O)Nc3ccc(F)cc3)CC2)cc1,21.4%,
COc1ccc(C(=O)OCC(=O)NCC(F)(F)F)cc1,10.4%,
COc1cccc(CN2CCc3c(cc(C(=O)NCCN4CCCCC4)n3C)C2)c1,,22.4 µM (active)
CNC(=O)[C@@H]1CN(Cc2cccc(OC)c2)C[C@H]1CO,-15.8%,
CC(=O)NC1(C)CCN(Cc2cnc(-c3ccc4c(ccn4C)c3)s2)CC1,,35.5 µM (active)
O=C(OCc1nc2ccccc2o1)c1ccccc1Br,8.02%,
CCc1ccc2oc(C(=O)Nc3ccccc3Cl)cc(=O)c2c1,,inactive
CCn1c2c(c(=O)n1Cc1ccccc1)CCN(C(=O)Cc1ccc3c(c1)OCO3)C2,-3.03% [at 86.2 µM],
Cn1ccc2cc(S(=O)(=O)N3CCC(C(=O)NCCN4CCCC4)CC3)ccc21,-8.91%,
Cn1cc(-c2cc3n(n2)CCC(=O)N3CC(=O)NC2CCCCC2)c2ccccc21,-3.82%,
Cc1ccc(C)c(NC(=O)C(c2ccccc2)n2cnc3c2c(=O)n(C)c(=O)n3C)c1 (stereo not drawn),-13.9%,
COc1ccc(NC(=O)Cn2cccc2-c2nc(-c3ccc4c(c3)OCO4)no2)c(OC)c1,3.86%,
CCCc1nnc2sc(-c3ccc4c(c3)OCCO4)nn12,109%,
O=c1ncn(Cc2ccccc2)c2ccc(-c3ccoc3)nc12,,39.8 µM (active)
COC(=O)CC1c2cc(OC)c(OC)cc2CCN1Cc1nc(CC(C)C)no1 (stereo not drawn),-7.43%,
